A selection: hits, their analogues and other compounds. The true share with any hit is near 27%.
EphB4 ephrin blk – EphB4-ephrin-B2 interaction antagonists, primary screen, biochemical, TNYL-RAW peptide probe, fluorescence polarization | Ephrin type-B receptor 4 (Homo sapiens), P54760 | EphB4 LBD / TNYL-RAW-Alexa532 peptide | inhibition, % at 7 µM | actives 0.15% (n = 97,000) | AID 720, 2007;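 active means inhibition above the screen-wide mean inhibition plus 3 SD, cut at about 15% in these data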
Target sequence (P54760 whole entry, looked up, the tested form may be a part): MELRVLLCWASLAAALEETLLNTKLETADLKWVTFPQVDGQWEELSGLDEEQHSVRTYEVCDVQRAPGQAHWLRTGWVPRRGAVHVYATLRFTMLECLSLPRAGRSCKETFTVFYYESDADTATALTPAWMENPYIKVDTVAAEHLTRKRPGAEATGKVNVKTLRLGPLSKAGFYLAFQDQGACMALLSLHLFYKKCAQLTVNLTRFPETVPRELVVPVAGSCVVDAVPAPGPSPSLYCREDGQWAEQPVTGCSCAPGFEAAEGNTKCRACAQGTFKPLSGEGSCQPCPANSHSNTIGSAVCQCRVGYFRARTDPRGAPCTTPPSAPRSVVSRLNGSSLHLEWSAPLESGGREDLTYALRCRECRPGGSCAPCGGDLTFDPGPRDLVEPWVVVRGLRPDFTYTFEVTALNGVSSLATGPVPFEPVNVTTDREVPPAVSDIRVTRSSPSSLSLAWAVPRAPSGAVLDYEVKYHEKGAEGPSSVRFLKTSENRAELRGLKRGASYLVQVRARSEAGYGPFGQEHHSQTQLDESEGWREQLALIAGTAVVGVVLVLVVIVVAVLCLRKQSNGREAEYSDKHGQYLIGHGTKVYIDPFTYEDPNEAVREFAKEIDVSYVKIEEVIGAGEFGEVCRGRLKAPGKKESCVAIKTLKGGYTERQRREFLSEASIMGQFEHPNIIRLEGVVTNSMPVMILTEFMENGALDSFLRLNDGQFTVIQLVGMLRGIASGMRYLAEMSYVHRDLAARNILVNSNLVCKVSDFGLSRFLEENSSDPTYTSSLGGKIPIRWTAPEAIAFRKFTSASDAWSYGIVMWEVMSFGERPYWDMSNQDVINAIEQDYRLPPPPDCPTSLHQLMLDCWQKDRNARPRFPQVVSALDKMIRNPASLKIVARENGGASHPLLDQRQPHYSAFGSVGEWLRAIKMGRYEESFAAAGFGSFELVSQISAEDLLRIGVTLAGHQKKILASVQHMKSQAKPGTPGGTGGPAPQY
CYP2C9 inh – blockers of cytochrome P450 2C9 activity – biochemical, luminescence, ADME assay, primary screen; P11712; CYP2C9 Supersomes, luciferin-H conversion; inhibition, % at 5 µM; actives 20% (n = 96,000); AID 777, 2007;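 active means blocking of liver enzyme CYP2C9 beyond about 50% at 5 µM, limit read from the data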
CYP2C19 act – human CYP2C19 activators, primary screen, biochemical, luminescence. recombinant CYP2C19, luciferin-H EGE luminescence; hits give high values; 0 = fully inhibited enzyme, 1 = untreated enzyme. activation factor at 5 µM. 96,000 tested, under 10 active;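 active means activation factor of at least 2 at 5 µM in the primary screen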
CYP2C9 activ – human CYP2C9 activators, primary screen, biochemical, luminescence | activation factor at 5 µM | recombinant CYP2C9, luciferin-H conversion; hits give high values; factor 1 = untreated enzyme, 0 = blocked | actives 1.4% (n = 96,000) | Cytochrome P450 2C9 (Homo sapiens), P11712;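 active means activation factor of 2 or more for CYP2C9 at a 5 µM dose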
CYP2C19 inhib – blockers of cytochrome P450 2C19 activity – biochemical, luminescence, ADME assay, primary screen; inhibition, % at 5 µM; CYP2C19 Supersomes, luciferin-H EGE luminescence, 30 min; actives 21% (n = 96,000);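 active means CYP2C19 inhibition above a set limit at 5 µM in the primary screen, cut at about 50% in these data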
Large screens that a line does not name were inactive.

Cc1cc(C)n(Cc2cccc(F)c2)c(=O)c1C#N	none
COc1cccc(-c2nc(CS(=O)CC(=O)NCc3ccccc3Cl)c(C)o2)c1 (stereo not drawn)	CYP2C9 inh 64
Cc1nn(Cc2ccc(Cl)cc2)c(=O)n1N(C)c1ncc(C(F)(F)F)cc1Cl	CYP2C19 inhib 73
CSc1nc(NCc2ccco2)c2ccccc2n1	CYP2C9 inh 64, CYP2C19 inhib 64
CCN1CCN(c2nc3c(c(=O)[nH]c(=O)n3C)n2CCSc2nc3ccccc3s2)CC1	none
O=C(Nc1ccc(C(F)(F)F)cc1)C1CCCN1S(=O)(=O)c1cccc2cccnc12 (stereo not drawn)	CYP2C9 inh 57
CCOC(=O)C1CCN(S(=O)(=O)c2ccc(OCC)cc2)CC1	CYP2C19 inhib 94
OC1(c2ccccc2F)CCN(Cc2nnnn2CCc2ccccc2)CC1	CYP2C9 inh 80, CYP2C19 inhib 65
CC1Cc2nc(SCC(=O)N3CCN(c4ccccc4)CC3)n(C)c(=O)c2S1 (stereo not drawn)	CYP2C9 inh 70.9, CYP2C19 inhib 66.9
Cc1cc(C)c(C#N)c(N2CCN(Cc3ccc4c(c3)OCO4)CC2)n1	none
O=C(CSc1nnc(-c2ccc(F)cc2)o1)Nc1ccc(S(=O)(=O)N2CCCC2)cc1	none
Cc1sc(=NC(=O)c2ccco2)n(C)c1-c1ccccc1	CYP2C9 inh 65.2
CCOC(=O)C1(C(=O)O)NC(=O)CC1c1ccccc1 (stereo not drawn)	none
Cc1cc(-c2nc3ncccc3o2)ccc1NC(=O)CC(C)C	none
Cc1ccc(OCCCn2ccnc2)cc1C	CYP2C9 inh 96.1, CYP2C19 inhib 100.4
Cc1ccc(CSc2nc3ccccc3c(=O)n2CCCC(=O)NCc2ccco2)cc1	CYP2C9 inh 98, CYP2C19 inhib 74
Cc1ccc(-c2ccc(/C=N/NC(=O)CN3CCCC3)o2)cc1Cl	none
COc1ccc(OC)c(NC(=O)c2nnn(Cc3ccc(Br)cc3F)c2N)c1	none
COc1ccc(NC(=O)CSc2nnc(-c3ccccc3Cl)n2Cc2ccco2)c(OC)c1	CYP2C9 inh 50.7, CYP2C19 inhib 54.6
Cc1ccc2c(c1)c1ncnc(N3CCC4(CC3)OCCO4)c1n2C	CYP2C9 inh 62
Cc1ccc(N=Cc2c(O)n(-c3ccc4c(c3)OCO4)c(=O)c3ccccc23)cc1	none
CC(=O)Nc1ccc(S(=O)(=O)Nc2cccc(-c3nc4ccccc4o3)c2)cc1	CYP2C9 inh 98, CYP2C19 inhib 91
CSc1nccc(-c2cc(Cl)sc2Cl)n1	none
Cn1cccc1Cc1nnc(SCC(=O)N2CCN(c3ccccc3)CC2)n1-c1ccc(F)cc1	none
Cn1cc(Br)c(C(=O)Nc2sc3c(c2C(N)=O)CCC3)n1	none
COc1ccc(-c2nnc(SCC(=O)Oc3ccc(C)cc3)o2)cc1	none (no result: CYP2C9 inh, CYP2C19 act, CYP2C9 activ, CYP2C19 inhib)
Cc1ccc(NC(=S)NNc2ncc(C(F)(F)F)cc2Cl)c(C)c1	CYP2C19 inhib 67
CCOC(=O)Nc1sc2c(c1C#N)CCCC2	none
CC1(C)CC(=O)C2=C(C1)N(c1ccc(F)cc1)C(=O)C2(O)C(F)(F)F (stereo not drawn)	CYP2C19 inhib 50.4
Cc1sc2ncn(CCn3cnc4sc(C)c(C)c4c3=O)c(=O)c2c1C	CYP2C9 inh 74.5, CYP2C19 inhib 86.3
CCOC(=O)CC(=O)Nc1c(C)cc(C)cc1C	none
CC(NC(=O)C(=O)NN=C1CCCCCCCCCCC1)c1ccccc1 (stereo not drawn)	none
O=C1C2CCCN2C(c2ccccc2F)N1c1ccc(Cl)cc1 (stereo not drawn)	none
COC(=O)c1[nH]c2c(c1C)C(=O)CC(c1ccccc1)C2 (stereo not drawn)	CYP2C9 inh 71.1, CYP2C19 inhib 52.7
Cc1ccc(-c2nc3cccnc3s2)cc1NC(=O)c1ccco1	none (no result: CYP2C9 inh, CYP2C19 act, CYP2C9 activ, CYP2C19 inhib)
O=[N+]([O-])c1ccc(C(=Nc2cccc3ccccc23)N2CCOCC2)cc1	none
Cc1cc(C)n(C(=O)c2cccc(S(=O)(=O)N3CCCC3)c2)n1	CYP2C9 inh 72, CYP2C19 inhib 76 (no result: EphB4 ephrin blk)
COc1cccc(-c2cc(C(=O)Nc3ccc4c(c3)OCCO4)c3ccccc3n2)c1	CYP2C9 inh 70.6
C=CCn1c(=O)c2c3c(sc2n2c(Nc4ccc(OC)cc4)nnc12)CCCC3	CYP2C9 inh 78.8
CS(=O)(=O)N(Cc1ccccc1)c1ccc(C(=O)NCC2CCCO2)cc1 (stereo not drawn)	none
Cn1nc(C(F)(F)F)c(C#N)c1N1CCN(c2ccccc2F)CC1	none
O=C(NC1CCCCCCC1)C1=COCCO1	none (no result: EphB4 ephrin blk)
c1ccc(CCc2nn3c(C4COc5ccccc5O4)nnc3s2)cc1 (stereo not drawn)	none
CC(C)(C)C(=O)/C=C(\N)c1ccncc1	none
CCOC(=O)Cn1c(C)nc2ccccc21	none
COc1ccc(NC(=O)C(CC(C)C)NC(=O)c2ccccc2C)cn1 (stereo not drawn)	CYP2C9 inh 51.6, CYP2C19 inhib 53.9
Cc1cc(NC(=O)COc2nnc(-c3ccccc3)c3ccccc23)no1	CYP2C9 inh 63, CYP2C19 inhib 52
COc1ccc(S(=O)(=O)N2CCC(C(=O)Nc3cccc(C(C)=O)c3)CC2)cc1C	CYP2C19 inhib 97
CCOC(=O)N1CCC(N2C(=O)c3ccc(C(=O)NCc4ccc(F)cc4)cc3C2=O)CC1	CYP2C9 inh 58.0 (no result: EphB4 ephrin blk)
O=C(c1cnc2n(c1=O)CCS2)N(c1ccccc1)C1CCCCC1	none
Cc1nc(Nc2nc(=O)c3ccccc3n2C)nc2c(C)cccc12	none (no result: CYP2C9 inh, CYP2C19 act, CYP2C9 activ, CYP2C19 inhib)
O=C(COC(=O)c1ccc(Br)o1)Nc1cccc(S(=O)(=O)N2CCCCCC2)c1	CYP2C9 inh 92, CYP2C19 inhib 96
CCOC(=O)c1sc(=S)n(Cc2ccccc2)c1N	CYP2C9 inh 79
O=C(CSc1nnc(-c2cnccn2)n1Cc1ccco1)Nc1ccc(Br)cc1	CYP2C9 inh 59
O=C(O)CCSCc1ccccc1F	none (no result: EphB4 ephrin blk)
O=S(=O)(CCOc1ccccc1)c1nc2ccccc2[nH]1	CYP2C19 inhib 72.6
Cc1nnc(SCC(=O)Nc2sc3c(c2C#N)CCCC3)[nH]c1=O	CYP2C9 inh 79
CSc1nc(N(CCO)CCO)c2sc3nc(-c4ccco4)c4c(c3c2n1)CCC4	none (no result: EphB4 ephrin blk)
CSc1cccc(NC(=O)C2CCN(S(=O)(=O)c3ccc(F)cc3)CC2)c1	none
CCNCc1cc(Br)c(OCC(=O)Nc2ccccc2)c(OC)c1	none (no result: CYP2C9 inh, CYP2C19 act, CYP2C9 activ, CYP2C19 inhib)
O=C(CCN1CCN(c2ccccc2F)CC1)Nc1ccc2c(c1)OCO2	CYP2C9 inh 88.0, CYP2C19 inhib 70.8 (no result: EphB4 ephrin blk)
O=C(CCN1CCc2ccccc2C(c2ccccc2)C1)c1ccc2c(c1)OCCO2 (stereo not drawn)	CYP2C9 inh 55
CC(C)CCn1c(SCC(=O)c2ccccc2)nc2c1c(=O)[nH]c(=O)n2C	CYP2C9 inh 73.3
Cn1c(Cl)cnc1C1CC(=O)c2cc(Cl)ccc2O1 (stereo not drawn)	CYP2C19 inhib 81
